system: MDA-MB-231; test: relative cell viability, compound + erastin, vs DMSO (fraction of DMSO control); higher = less growth inhibition; details: 72 h
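Further: viability read by CCK-8 kit in 96-well plates, part of a combination screen pairing lipid-metabolism-targeting compounds with erastin.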

| Structure (SMILES) | relative cell viability |
| --- | --- |
| O=S(=O)(c1ccccc1)N(CC(F)(F)F)c1ccc(C(O)(C(F)(F)F)C(F)(F)F)cc1 + CCOc1ccccc1-n1c(C(C)N2CCN(C(=O)COc3ccc(Cl)cc3)CC2)nc2ccccc2c1=O [erastin] | 0.45 |
| CCC(CC)CC1(C(=O)Nc2ccccc2SC(=O)C(C)C)CCCCC1 [Dalcetrapib] + CCOc1ccccc1-n1c(C(C)N2CCN(C(=O)COc3ccc(Cl)cc3)CC2)nc2ccccc2c1=O [erastin] | 0.839 |
| COc1cc(C(C)=O)ccc1O [Acetovanillone] + CCOc1ccccc1-n1c(C(C)N2CCN(C(=O)COc3ccc(Cl)cc3)CC2)nc2ccccc2c1=O [erastin] | 0.666 |
| N#Cc1ccc(Oc2cccc(NC(=O)Nc3ccc(Cl)c(C(F)(F)F)c3)c2)cc1 + CCOc1ccccc1-n1c(C(C)N2CCN(C(=O)COc3ccc(Cl)cc3)CC2)nc2ccccc2c1=O [erastin] | 0.127 |
| O=C(c1c2ccccc2cc2ccccc12)N1CCC(N2CCC[C@@H](C(=O)N3CCOCC3)C2)CC1 + CCOc1ccccc1-n1c(C(C)N2CCN(C(=O)COc3ccc(Cl)cc3)CC2)nc2ccccc2c1=O [erastin] | 0.483 |
| CCc1ccc(CCOc2ccc(CC3SC(=O)NC3=O)cc2)nc1 (stereo unspecified) [Pioglitazone] + CCOc1ccccc1-n1c(C(C)N2CCN(C(=O)COc3ccc(Cl)cc3)CC2)nc2ccccc2c1=O [erastin] | 0.551 |

From the supplement of paper PMC9492666
